This is part of a sample that, as a whole, favours compounds with a hit. Of some 83,000 tested, about 20% had one in any assay.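 Step 1: grow cells in 96-well plates. Step 2: add test compound at a single concentration. Step 3: incubate 48 h. Step 4: record percent growth.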 Values without a mark were called inactive. Active and inactive are the calls of the source. The calls were made as follows: active = growth percent below 10; inactive = the rest.

Among the test systems are SK-MEL-2 melanoma; EKVX NSCLC; SN12C renal; UO-31 renal; TK-10 renal; ACHN renal; CAKI-1 renal; A498 renal; CCRF-CEM leukemia; MOLT-4 leukemia; SR leukemia; RPMI-8226 leukemia; OVCAR-8 ovarian; OVCAR-5 ovarian; OVCAR-4 ovarian; SK-OV-3 ovarian; IGROV1 ovarian; OVCAR-3 ovarian; HS 578T breast; NCI/ADR-RES ovarian.
Common to all, as to assay: NCI-60 one-dose screen, 48 h (100 = growth as untreated, 0 = no growth, -100 = all killed)
What all share (settings): 10 µM unless noted

As for `CCCOc1cc2ccccc2cc1C(=O)Nc1nc(NC)c2c(ccc3nccc32)[nH]1`, the growth in the experiment with SK-MEL-2 melanoma was -60.8% (active); with EKVX NSCLC, -78.4% (active); in the experiment on SN12C renal, -71.7% (active); with UO-31 renal it was -88.8% (active); in the experiment with TK-10 renal, -65.8% (active); in the experiment on ACHN renal it was -90.7% (active). The growth with CAKI-1 renal was -63.8% (active); in the experiment with A498 renal, -92% (active); in the experiment with CCRF-CEM leukemia it was -30.2% (active); with MOLT-4 leukemia, -56.1% (active); in the experiment with SR leukemia, -49.3% (active); in the experiment with RPMI-8226 leukemia, -46% (active). Moreover, the growth is -33.2% (active) with OVCAR-8 ovarian; -61.4% (active) in the experiment on OVCAR-5 ovarian; -58.5% (active) in the experiment on OVCAR-4 ovarian; -86.9% (active) in the experiment on SK-OV-3 ovarian; -67.2% (active) with IGROV1 ovarian; -76% (active) in the experiment with OVCAR-3 ovarian. The growth in the experiment with HS 578T breast was -56.3% (active); in the experiment on NCI/ADR-RES ovarian it was -17% (active).
On to `CCN(CC)CCCCNc1c2ccc(Cl)cc2nc2ccc(OC)cc12`, for which the growth with SK-MEL-2 melanoma was 2.05% (active); with EKVX NSCLC, -8.96% (active); with SN12C renal, 4.57% (active); with UO-31 renal, -14.6% (active); with TK-10 renal, 15.4%; in the experiment on ACHN renal, -56.7% (active). In addition, the growth in the experiment with CAKI-1 renal is 9.92% (active); in the experiment with A498 renal, -83.9% (active); in the experiment with CCRF-CEM leukemia it was -27.8% (active); in the experiment on MOLT-4 leukemia, -22.2% (active); in the experiment on SR leukemia it was -19% (active); in the experiment with RPMI-8226 leukemia, -33.9% (active). Moreover, the growth is 5.44% (active) with OVCAR-8 ovarian; -12.2% (active) with OVCAR-5 ovarian; -50.2% (active) in the experiment with OVCAR-4 ovarian; 7.93% (active) with SK-OV-3 ovarian; 3.67% (active) with IGROV1 ovarian; -25.8% (active) in the experiment on OVCAR-3 ovarian. For the same compound, the growth with HS 578T breast is -23.2% (active); in the experiment on NCI/ADR-RES ovarian, 4.68% (active).
Turning to `COc1cccc(C2=NN3C(C2)c2cc(Br)cc(OC)c2OC32CCN(Cc3ccccc3)CC2)c1` (stereo not given), the growth in the experiment on SK-MEL-2 melanoma is 102%; in the experiment with EKVX NSCLC, 94.8%; with SN12C renal, 98.7%; in the experiment on UO-31 renal, 85.3%; in the experiment on TK-10 renal, 108%; with ACHN renal, 102%. For the same compound, the growth was 90.3% in the experiment with CAKI-1 renal; 104% in the experiment with A498 renal; 109% in the experiment with CCRF-CEM leukemia; 106% in the experiment on MOLT-4 leukemia; 111% with SR leukemia; 107% in the experiment on RPMI-8226 leukemia. In addition, the growth in the experiment on OVCAR-8 ovarian was 104%; in the experiment with OVCAR-5 ovarian, 105%; in the experiment on OVCAR-4 ovarian it was 90.8%; in the experiment on SK-OV-3 ovarian, 106%; in the experiment with IGROV1 ovarian it was 98.6%; in the experiment with OVCAR-3 ovarian, 105%. The growth in the experiment on HS 578T breast is 94.7%; with NCI/ADR-RES ovarian, 105%.
For `CN1CCN(c2ccc3nc(-c4ccc(OCCCCN5CCN(CCCCN6C(=O)c7cccc8cccc(c78)C6=O)CC5)cc4)[nH]c3c2)CC1`, the growth in the experiment with SK-MEL-2 melanoma was 79.2%; in the experiment on EKVX NSCLC it was 78.9%; in the experiment on SN12C renal, 73.8%; in the experiment on UO-31 renal it was 16.7%; in the experiment on TK-10 renal, 88.4%; in the experiment with ACHN renal it was 89%. Besides, the growth is 33.1% in the experiment with CAKI-1 renal; 119% in the experiment with A498 renal; 26.2% in the experiment on CCRF-CEM leukemia; 52% with MOLT-4 leukemia; -68.4% (active) in the experiment on SR leukemia; 26.3% in the experiment with RPMI-8226 leukemia. In addition, the growth with OVCAR-8 ovarian was 22.6%; with OVCAR-5 ovarian it was 116%; in the experiment with OVCAR-4 ovarian it was 80.5%; in the experiment with SK-OV-3 ovarian, 89.3%; in the experiment with IGROV1 ovarian, 58.5%; in the experiment with OVCAR-3 ovarian, 76.1%. Also, the growth in the experiment with HS 578T breast was 35.2%; in the experiment on NCI/ADR-RES ovarian, 69.6%.
Turning to `O=Nc1c(O)c(Cl)cc2ccccc12`, the growth was 93.4% with SK-MEL-2 melanoma; 111% in the experiment on EKVX NSCLC; 82.6% with SN12C renal; 64.3% in the experiment on UO-31 renal; 66.3% in the experiment with TK-10 renal; 65.3% in the experiment with ACHN renal. Also, the growth is 76.5% in the experiment with CAKI-1 renal; 77.2% in the experiment with A498 renal; 39.4% in the experiment on CCRF-CEM leukemia; 45.7% in the experiment on MOLT-4 leukemia; 71.7% in the experiment on SR leukemia; 40.1% with RPMI-8226 leukemia. For the same compound, the growth in the experiment on OVCAR-8 ovarian was 68.6%; with OVCAR-5 ovarian it was 115%; in the experiment on OVCAR-4 ovarian it was 78.9%; with SK-OV-3 ovarian it was 81.4%; with IGROV1 ovarian, 59.1%; in the experiment with OVCAR-3 ovarian, 67.3%. Further, the growth in the experiment with HS 578T breast is 89.4%; in the experiment on NCI/ADR-RES ovarian, 72.2%.
As to `COc1ccc(/C=C/c2nc3ccccc3nc2/C=C/c2ccc(OC)cc2)cc1`, the growth in the experiment on SK-MEL-2 melanoma is 101%; in the experiment on EKVX NSCLC, 96.2%; in the experiment on SN12C renal, 101%; in the experiment with UO-31 renal, 84.7%; in the experiment on TK-10 renal, 95.8%; in the experiment on ACHN renal, 97.6%. The growth with CAKI-1 renal is 86.4%; with A498 renal it was 83.9%; with CCRF-CEM leukemia, 98.2%; in the experiment with MOLT-4 leukemia, 99.1%; with SR leukemia, 83.8%; in the experiment on RPMI-8226 leukemia it was 98.5%. The growth with OVCAR-8 ovarian is 99.5%; with OVCAR-5 ovarian, 99.8%; in the experiment on OVCAR-4 ovarian it was 88.7%; with SK-OV-3 ovarian, 102%; in the experiment on IGROV1 ovarian it was 110%; in the experiment with OVCAR-3 ovarian, 104%. Also, the growth in the experiment on HS 578T breast was 90.8%; in the experiment on NCI/ADR-RES ovarian, 99.5%.
As to `COc1ccccc1NS(=O)(=O)c1ccc2oc(SC(C)C)nc2c1`, the growth is 66.4% in the experiment on SK-MEL-2 melanoma; 55.9% in the experiment with EKVX NSCLC; 89.3% in the experiment with SN12C renal; 73.5% in the experiment with UO-31 renal; 102% in the experiment on TK-10 renal; 151% with ACHN renal. Also, the growth with CAKI-1 renal was 71.2%; in the experiment with A498 renal it was 91.4%; with CCRF-CEM leukemia, 65%; with MOLT-4 leukemia, 69.6%; in the experiment on SR leukemia, 54.9%; with RPMI-8226 leukemia, 52.2%. For the same compound, the growth in the experiment with OVCAR-8 ovarian is 83.1%; with OVCAR-5 ovarian, 82.1%; in the experiment with OVCAR-4 ovarian, 53%; in the experiment with SK-OV-3 ovarian it was 114%; with IGROV1 ovarian it was 92.1%; in the experiment on OVCAR-3 ovarian it was 85.7%. For the same compound, the results for the growth in the experiment on HS 578T breast and in the experiment on NCI/ADR-RES ovarian were 95.4% and 43.8%, respectively.

Source of the values: PubChem BioAssay (NCI).
